# Test results as given in PubChem BioAssay AID624173 (National Center for Advancing Translational Sciences (NCATS), 2012).
# In all, about 410,000 compounds went through this assay and about 490 (0.12%) were called active. Another 1% or so got no clear call; they are omitted. The full list was thinned out, with actives kept by preference. Values without a mark were called inactive. Calls follow the shape of the dose curve; as a rule, active = well fitted inhibition curve with a large enough effect; inconclusive = small, poorly fitted or top-dose-only effect; inactive = flat fitted curve, though single readings scatter.
# Molecular target: pyruvate kinase (Trypanosoma brucei) (UniProt Q57TT1)
# Assay: qHTS of Trypanosoma Brucei Inhibitors; also: nearly all actives have a fitted effect of over 50% in size
# Conditions: TbPYK enzyme, Kinase-Glo Plus ATP luminescence, 45 min; series mostly up to 76.8 µM; activity, negative = inhibition: at the top concentration
# Description: Members of the Trypanosomatidae family of parasitic protozoans cause a spectrum of diseases throughout the tropical and subtropical world. Sleeping sickness, caused by two subspecies of Trypanosoma brucei, is endemic to areas of sub-Saharan Africa, while Chagas' disease, a manifestation of Trypanosoma cruzi infection, is prevalent throughout Central and South America. In addition, many species of Leishmania are responsible for a range of cutaneous and visceral diseases, causing ulcers, destructive lesions and kalaazar, a lethal infection of the viscera. These diseases cause severe public health and economic burdens on populations that are often already caught in a tragic cycle of poverty, poor nutrition and disease. Collectively, parasites of the trypanosomatid family infect 30 million people worldwide (~500 million live in endemic areas), and account for ~130K deaths annually. Existing treatments have developed little in the past 50 years, and suffer from toxicity, poor efficacy and resistance; the goal of this project is to develop lead drugs that will be suitable for entry into pre-clinical trials.
# Glycolysis in axenically cultured T. cruzi, representing the intracellular pathogenic stage, is also essential for these parasites. {Engel, 1987} This project aims to discover and optimize selective inhibitors of the glycolytic enzyme pyruvate kinase (PYK) from Trypanosoma brucei, the parasite that causes sleeping sickness. […] Trypanosomatid PYKs show significant differences from their human counterparts including only 47-50% sequence identity and different allosteric and activation properties.{Callens, 1992} To this end, a qHTS was done against the MLSMR to discover inhibitors.
# NIH Molecular Libraries Probe Production Network [MLPCN]
# NIH Chemical Genomics Center [NCGC]
# PI Name: Malcolm Walkinshaw, University of Edinburgh
# 2 uL of TbPYK/substrate buffer (columns 1-3, 5-48) are dispensed into Greiner white solid bottom 1536-well assay plates; column 4 receives only TEA buffer as 0x TbPYK controls. Compounds are then transferred via Kalypsys pin tool equipped with 1536-pin array (10 nL slotted pins, V&P Scientific, San Diego, CA). Following addition of compound, 2 uL of ADP (130 uM final concentration, all columns) is added to initiate the reaction. The plates are then incubated at room temperature for 45 minutes. Kinase-Glo Plus reagent is added (3 uL) and plates incubated for 10 minutes, before being transferred to a ViewLux high-throughput CCD imager (PerkinElmer) wherein single end-point measurements of luminescence are acquired using a clear filter. All reagents are diluted in an assay buffer consisting of 50 mM TEA (pH 7.2), 100 mM KCl, 10 mM MgCl2, 0.05% BSA and 0.01% Tween-20.
# All screening operations will be performed on a fully integrated robotic system (Kalypsys, San Diego, CA) containing one RX-130 and two RX-90 anthropomorphic robotic arms (Staeubli, Duncan, SC). Library plates will be screened starting from the lowest and proceeding to the highest concentration. Vehicle-only plates, with DMSO being pin-transferred to columns 5-48, will be inserted uniformly at the beginning and the end of each library in order to monitor and record any shifts in the background, which can be affected by reagent dispensers or loss in enzyme activity over time. Screening data will be corrected, normalized, and concentration-effect relationships will be derived by using publicly-available curve fitting algorithms developed in-house (http://ncgc.nih.gov/pub/openhts).
# Potency is read from the fitted curve at half-maximal effect.
SMILES,"activity, negative = inhibition",Potency
O=C(c1csnn1)N1CCC2(CC1)CN(c1ncccn1)C2,0.632%,–
CS(=O)(=O)N1CCC[C@@]2(CCN(c3ccncc3)C2)C1,0.396%,–
O=C(c1csnn1)N1CCC2(CCN(Cc3nccs3)CC2)CC1,0.484%,–
Cc1cc2nc(-c3ccco3)c(Cc3cccc(F)c3)n2c(C)c1Br,-15.1%,–
CC1N=C(N)OC1c1ccccc1 (stereo unspecified),0% [at 157 µM],–
COc1cc(C[C@H]2NCCc3cc(O)c(O)cc32)cc(OC)c1OC,1.09%,–
COc1ccc(NC(=O)N2CC3(CCN(C(C)=O)CC3)C2)cc1,-5.45%,–
COc1ccc(-c2nc3cnc(OC)nc3n(Cc3ccc(F)cc3)c2=O)cc1,-5.21%,–
Cc1ccc(C)c2c1cc(C)c1nnc(SCC(=O)Nc3cccc(C(=O)O)c3)n12,–,6.31 µM (active)
CC(C)NC(=O)N1CC[C@@]2(CCCN(C(=O)c3ccco3)C2)C1,-8.63%,–
CNC(=O)NC(=O)CSc1nnc(-c2ccc(F)cc2)n1CC1CCCO1 (stereo unspecified),0.187%,–
C=CCn1c(C)cc(C2=NNC(=NCC)SC2)c1C,–,17.8 µM (active)
CC(C)(O/N=C(\C(=O)N[C@@H]1C(=O)N2C(C(=O)[O-])=C(C[n+]3ccccc3)CS[C@@H]12)c1csc(N)n1)C(=O)O,-4.78% [at 33.2 µM],–
C[C@@H]1C[C@H]2[C@@H]3C[C@H](F)C4=CC(=O)C=C[C@@]4(C)[C@]3(F)[C@H](O)C[C@]2(C)[C@@]1(O)C(=O)CO,8.35% [at 33.2 µM],–
O=C(c1csnn1)N1CCC[C@@]2(CCN(Cc3nccs3)C2)C1,-6.04%,–
CCNC[C@H](O)c1cccc(O)c1,-5.16% [at 33.2 µM],–
O=C(c1cnccn1)N1CCC2(CCCN(Cc3ccccc3)C2)CC1,-4.69%,–
Cc1ccc(S(=O)(=O)NC(=O)NN2C[C@H]3CCC[C@@H]3C2)cc1,1.84% [at 33.2 µM],–
O=C(Nc1cccc(F)c1)N1CC2(CCN(C(=O)c3cnccn3)CC2)C1,-8.59%,–
NNc1nnc(NN)c2ccccc12,-2.4%,–
O=C(c1ccco1)N1CCC[C@@]2(CCN(Cc3nccs3)C2)C1,-6.32%,–
O=C(c1csnn1)N1CCC[C@@]2(CCN(c3cccc(-c4ccccc4)c3)C2)C1,0.943%,–
CN1CCCC(=C(c2cccs2)c2cccs2)C1,-0.775%,–

SMILES,"activity, negative = inhibition",Potency
Cc1c(Cl)cccc1NC(=O)N1CCN(C(=O)c2nsc3ccccc23)CC1,10.2% [at 15.4 µM],–
Cc1c(O)cc2c(c1C)O[C@](C)(CCC[C@H](C)CCC[C@H](C)CCCC(C)C)CC2,-8.92%,–
CCCC(=O)O[C@]1(C(=O)COC(=O)CC)CC[C@@H]2[C@@H]3CCC4=CC(=O)CC[C@]4(C)[C@H]3[C@@H](O)C[C@@]21C,0%,–
CC(C)NC(=O)N1CCC2(CC1)CCN(C(=O)c1cccn1C)CC2,1.85%,–
CN1CCC2(CC1)CCN(S(=O)(=O)c1ccccc1)CC2,2.49%,–
CC1(C)O[C@@H]2C[C@@H]3[C@H]4C[C@@H](F)C5=CC(=O)C=C[C@]5(C)[C@@]4(F)[C@@H](O)C[C@]3(C)[C@]2(C(=O)CO)O1,-3.24%,–
COc1ccc(OC)c([C@H](O)CNC(=O)CN)c1,4.52% [at 33.2 µM],–
C/C=C1\C2C=C(C)CC1(N)c1ccc(=O)[nH]c1C2 (stereo unspecified),-2.6%,–
C=CCN1CCC23c4c5ccc(O)c4O[C@H]2C(=O)CC[C@@]3(O)C1C5 (stereo partly specified),-1.68%,–
CCCN(CC)[C@@H](CC)C(=O)Nc1c(C)cccc1C,1.91%,–
COC(=O)[C@@H]1CC2=CC(=O)CC[C@]2(C)[C@@]23O[C@@H]2C[C@@]2(C)[C@@H](CC[C@@]24CCC(=O)O4)[C@H]13,-7.61%,–
CC[C@]1([C@H]2O[C@@H]([C@@H]3O[C@](O)(CO)[C@@H](C)C[C@H]3C)C[C@H]2C)CC[C@@H]([C@]2(C)CC[C@@]3(C[C@@H](O)[C@@H](C)[C@@H]([C@H](C)[C@H](OC)[C@H](C)C(=O)O)O3)O2)O1,-3.98%,–
COc1ccc(-n2c(-c3ccc(Cl)cc3)n[nH]c2=S)c(OC)c1,–,5.62 µM (active)
NCCCCC(N)C(=O)O (stereo unspecified),-0.921%,–
CCOc1ccc(NS(=O)(=O)c2ccc(N)cc2)nn1,-5.06%,–
CS(=O)(=O)N1CCC2(CC1)CN(Cc1ccccc1)C2,-1.13%,–
CCCCC1C(=O)NC(=O)N(C2CCCCC2)C1=O (stereo unspecified),-8.38%,–
CC1(C)[C@H](O[C@H]2O[C@H](C(=O)O)[C@@H](O)[C@H](O)[C@H]2O[C@@H]2O[C@H](C(=O)O)[C@@H](O)[C@H](O)[C@H]2O)CC[C@@]2(C)[C@H]1CC[C@]1(C)[C@H]2C(=O)C=C2[C@H]3C[C@@](C)(C(=O)O)CC[C@]3(C)CC[C@]21C,-2.85%,–
Cn1cccc1C(=O)N1CCC2(CC1)CN(c1cccc(-c3ccccc3)c1)C2,-3.39%,–
O=C(c1cc(C(F)(F)F)cc(C(F)(F)F)c1)N1CCC[C@@]2(CCN(c3ccccn3)C2)C1,4.4%,–
O=C(Nc1cccc(C(F)(F)F)c1)c1cc(Br)cc(Br)c1O,3.82%,–
NC(=O)C(=O)N/N=C/c1ccc([N+](=O)[O-])o1,0.18%,–
O=C(/C=C/c1cccc(F)c1)NC1CC1,-11.3%,–
